From PubChem BioAssay (EPA / NIEHS) come the findings set out here.

For assay [1], the target named is human Retinoid X Receptor beta (RXRb), RXRB (gene 6257) (UniProt P28702). As to the kind of experiment: ATG_RXRb_TRANS: Attagene TRANS-FACTORIAL HepG2 Assay for human Retinoid X Receptor beta (RXRb) (AID 2283013; active = hit-call score of the fitted dose curve at least 0.9, where 1 is the maximum). In a few lines:
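Chimeric receptor-Gal4 activity was assessed in transiently transfected human HepG2 cells after 24 h exposure. Transcripts from GAL4-UAS reporters were quantified by fluorescent RT-PCR and capillary electrophoresis, with DMSO as negative control and baseline.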

Read-out in assay [2]: E-selectin (Homo sapiens) (UniProt P16581)
As to the kind of experiment: BSK_3C_Eselectin: BioMAP Diversity Plus: 3C Assay for Eselectin Biomarker Activity (AID 2283015).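 For outcome: cell surface E-selectin protein quantified by ELISA 24 h after dosing.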 The following applies: primary human endothelial cells (HUVEC); actives raise or lower the signal. Put shortly: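 ELISA read-out of E-selectin on endothelial monolayers after 24 h chemical treatment. Human umbilical vein primary cells served as the system, with DMSO defining baseline activity for bidirectional fitting.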

Read-out in assay [3]: Interleukin-1 alpha (IL1a), IL1A (gene 3552)
As to the kind of experiment: BSK_BE3C_IL1a: BioMAP Diversity Plus: BE3C Assay for Interleukin-1 alpha (IL1a) Biomarker Activity (AID 2283016). As to conditions: primary human bronchial epithelial cells; actives raise or lower the signal. Put shortly: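 Signal from IL-1a ELISA, taken 24 h after chemical dosing of human bronchial epithelial cells, is compared with DMSO as baseline using bidirectional curve fitting.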

Read-out in assay [4]: Monocyte Chemoattractant Protein-1 (MCP1), CCL2 (gene 6347)
The experiment in a line: BSK_3C_MCP1: BioMAP Diversity Plus: 3C Assay for Monocyte Chemoattractant Protein-1 (MCP1) Biomarker Activity (AID 2283017). As to conditions: primary human endothelial cells (HUVEC); actives raise or lower the signal. In a few lines: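 ELISA read-out of MCP-1 from human umbilical vein endothelial cell cultures harvested 24 h post-dosing. Gain or loss of signal was fitted relative to DMSO.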

Read-out in assay [5]: Monocyte Chemoattractant Protein-1 (MCP1), CCL2 (gene 6347)
The experiment in a line: BSK_4H_MCP1: BioMAP Diversity Plus: 4H Assay for Monocyte Chemoattractant Protein-1 (MCP1) Biomarker Activity (AID 2283018). The following applies: primary human endothelial cells (HUVEC); actives raise or lower the signal. In a few lines: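 Endothelial cells from umbilical vein were treated with test chemical, then after 24 h MCP-1 levels were quantified by ELISA; endpoint values came from bidirectional fitting with DMSO as baseline of activity.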

Read-out in assay [6]: Human Leukocyte Antigen - DR isotype (HLADR), HLA-DRA (gene 3122)
The experiment in a line: BSK_3C_HLADR: BioMAP Diversity Plus: 3C Assay for Human Leukocyte Antigen - DR isotype (HLADR) Biomarker Activity (AID 2283019).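 For outcome: ELISA of cell-surface HLA-DR on HUVEC 24 h after dosing.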 As to conditions: primary human endothelial cells (HUVEC); actives raise or lower the signal. Put shortly:
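ELISA readout of surface HLA-DR on human umbilical vein endothelium, taken 24 h after chemical treatment. Gain- and loss-of-signal were both fitted relative to DMSO.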

Read-out in assay [7]: Interleukin-8 (IL8), CXCL8 (gene 3576)
As to the kind of experiment: BSK_3C_IL8: BioMAP Diversity Plus: 3C Assay for Interleukin-8 (IL8) Biomarker Activity (AID 2283020). As to conditions: primary human endothelial cells (HUVEC); actives raise or lower the signal. In a few lines:
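Endothelial primary cells of human umbilical vein origin are dosed with chemical; after 24 h the IL-8 biomarker is measured by ELISA, and concentration–response is fitted in both directions versus DMSO.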

Read-out in assay [8]: Monokine induced gamma interferon (MIG), CXCL9 (gene 4283)
As to the kind of experiment: BSK_3C_MIG: BioMAP Diversity Plus: 3C Assay for Monokine induced gamma interferon (MIG) Biomarker Activity (AID 2283021).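 For AC50: MIG protein level measured by immunoassay in the treated endothelial cultures.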 The following applies: primary human endothelial cells (HUVEC); actives raise or lower the signal. In a few lines:
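Endothelial primary cells (human umbilical vein) are dosed with test chemical in the 3C system. MIG levels are measured by ELISA at 24 h and fitted in both directions relative to DMSO.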

Assay [9] has as its target human Vitamin D Receptor (VDR), VDR (gene 7421) (UniProt P11473). The experiment in a line: ATG_VDR_TRANS: Attagene TRANS-FACTORIAL HepG2 Assay for human Vitamin D Receptor (VDR) (AID 2283022; active = hit-call score of the fitted dose curve at least 0.9, where 1 is the maximum). In a few lines:
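Steps: transfect HepG2 with GAL4-UAS-driven reporter constructs; dose compounds 24 h; isolate RNA, reverse-transcribe, PCR-amplify with 6-FAM-labelled primer extension and HpaI digestion; quantify fragments by capillary electrophoresis relative to DMSO.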

Assay [10] in a line: BSK_3C_SRB: Viability Assessment in the BioMAP Diversity Plus: 3C Assay (AID 2283023).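 Note: fitted both ways against DMSO so a hit may be signal rise or drop.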 The following applies: primary human endothelial cells (HUVEC). Put shortly: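 Absorbance at 560 nm of sulforhodamine B-stained (0.1%) total protein served as a cytotoxicity readout in human umbilical vein endothelial cells, 24 h after chemical treatment. Signal was fitted bidirectionally relative to DMSO.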

Read-out in assay [11]: Matrix Metallopeptidase 1 (MMP1), MMP1 (gene 4312)
The experiment in a line: BSK_BE3C_MMP1: BioMAP Diversity Plus: BE3C Assay for Matrix Metallopeptidase 1 (MMP1) Biomarker Activity (AID 2283024). As to conditions: primary human bronchial epithelial cells; actives raise or lower the signal. In a few lines:
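MMP1 signal, measured by ELISA after a 24 h chemical exposure of human primary bronchial epithelial cells, is analysed with bidirectional fitting using DMSO as negative control.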

Assay [12] is described as follows: BSK_3C_Vis: BioMAP Diversity Plus: 3C Assay for Morphology Visualization (AID 2283025).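 Note: fitted both ways so gain or loss versus DMSO counts.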 As to conditions: primary human endothelial cells (HUVEC). Put shortly:
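Morphology read by light microscopy serves as a background control for the multiplexed 3C assay in human umbilical vein endothelial cells, taken 24 h after dosing, with DMSO as the negative control and bidirectional curve fitting.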

Read-out in assay [13]: Pselectin, SELP (gene 6403)
As to the kind of experiment: BSK_4H_Pselectin: BioMAP Diversity Plus: 4H Assay for Pselectin Biomarker Activity (AID 2283026). As to conditions: primary human endothelial cells (HUVEC); actives raise or lower the signal. Put shortly: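 Endothelial primary cells (human umbilical vein) are dosed, incubated 24 h, and assayed for surface P-selectin by ELISA; responses in either direction are fitted relative to the DMSO negative control.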

Assay [14] in a line: BSK_4H_SRB: Viability Assessment in the BioMAP Diversity Plus: 4H Assay (AID 2283027).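 For AC50: curves fitted both ways versus DMSO so AC50 may be loss or gain.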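 Note: cells exposed to compound for 24 h before staining.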 As to conditions: primary human endothelial cells (HUVEC). In a few lines: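 Cytotoxicity read-out in primary human endothelial cells: after 24 h compound exposure, cells were TCA-fixed (10%), stained with 0.1% SRB and absorbance taken at 560 nm. Values fitted in both directions relative to DMSO.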

A short description of assay [15]: BSK_BE3C_SRB: Viability Assessment in the BioMAP Diversity Plus: BE3C Assay (AID 2283028). As to conditions: primary human bronchial epithelial cells. In a few lines: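 Cells (human bronchial epithelial, primary) are treated with chemicals, and after 24 h the parallel cultures are fixed in 10% TCA. These are then stained with 0.1% SRB and read at 560 nm. Gain or loss of signal is fitted relative to DMSO.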

Read-out in assay [16]: Thrombomodulin, THBD (gene 7056)
As to the kind of experiment: BSK_3C_Thrombomodulin: BioMAP Diversity Plus: 3C Assay for Thrombomodulin Biomarker Activity (AID 2283029). As to conditions: primary human endothelial cells (HUVEC); actives raise or lower the signal. In a few lines:
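Endothelial cells from umbilical vein are dosed with test chemical and incubated 24 h. Thrombomodulin is then quantified by ELISA, with DMSO serving as negative control and activity baseline.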

Read-out in assay [17]: Urokinase-type plasminogen activator receptor (uPAR), PLAUR (gene 5329)
As to the kind of experiment: BSK_4H_uPAR: BioMAP Diversity Plus: 4H Assay for Urokinase-type plasminogen activator receptor (uPAR) Biomarker Activity (AID 2283030). The following applies: primary human endothelial cells (HUVEC); actives raise or lower the signal. In a few lines: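 Cell-surface uPAR ELISA signal, measured 24 h after dosing human umbilical vein endothelial cells, was analyzed with bidirectional fitting relative to DMSO. Parallel SRB staining of total protein tracked overt cytotoxicity.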

Read-out in assay [18]: Vascular endothelial growth factor receptor 2 (Homo sapiens) (UniProt P35968)
The experiment in a line: BSK_4H_VEGFRII: BioMAP Diversity Plus: 4H Assay for Vascular endothelial growth factor receptor 2 (VEGFR2) Biomarker Activity (AID 2283031).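 For AC50: cell-surface VEGFR2 protein level quantified by ELISA.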 As to conditions: primary human endothelial cells (HUVEC); actives raise or lower the signal. In a few lines:
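ELISA read-out of VEGFRII in primary human umbilical vein endothelium, taken 24 h after chemical treatment. Responses are expressed relative to DMSO, with bidirectional fitting.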

Assay [19] has as its target human Thyroid Receptor alpha (THRa1), THRA (gene 7067) (UniProt P10827). The experiment in a line: ATG_THRa1_TRANS: Attagene TRANS-FACTORIAL HepG2 Assay for human Thyroid Receptor alpha (THRa1) (AID 2283014; active = hit-call score of the fitted dose curve at least 0.9, where 1 is the maximum). Put shortly: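 Reporter transcript induction, read by capillary electrophoresis of 6-FAM-labelled RT-PCR products, reflects activity of a transfected THRa1-Gal4 fusion in HepG2 liver cells. Cells were dosed for 24 h; activity was fitted in the positive direction against DMSO.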

Results filed as inconclusive are left out. Activity calls are given as the source filed them. Rule for the calls, unless noted: active = hit-call score of the fitted dose curve at least 0.9, where 1 is the maximum; inactive = score below 0.9.

Sequence of E-selectin (Homo sapiens) (P16581 whole entry, looked up): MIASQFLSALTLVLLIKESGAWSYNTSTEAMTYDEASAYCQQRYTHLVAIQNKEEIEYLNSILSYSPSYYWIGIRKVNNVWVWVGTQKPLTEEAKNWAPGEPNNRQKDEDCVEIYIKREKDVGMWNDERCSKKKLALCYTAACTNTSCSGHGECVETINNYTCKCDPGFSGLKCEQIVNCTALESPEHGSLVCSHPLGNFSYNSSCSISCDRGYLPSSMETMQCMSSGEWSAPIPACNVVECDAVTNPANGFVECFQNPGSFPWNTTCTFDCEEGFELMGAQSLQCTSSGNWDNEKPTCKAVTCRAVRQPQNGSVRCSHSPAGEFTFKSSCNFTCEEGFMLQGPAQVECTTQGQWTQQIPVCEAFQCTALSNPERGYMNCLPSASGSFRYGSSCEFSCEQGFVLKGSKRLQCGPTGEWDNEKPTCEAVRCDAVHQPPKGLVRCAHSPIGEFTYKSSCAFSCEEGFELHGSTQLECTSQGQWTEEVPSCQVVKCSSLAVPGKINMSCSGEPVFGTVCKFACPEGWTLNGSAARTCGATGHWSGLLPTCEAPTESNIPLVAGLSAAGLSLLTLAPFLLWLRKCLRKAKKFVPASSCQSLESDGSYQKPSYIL
Sequence of human Retinoid X Receptor beta (RXRb), RXRB (gene 6257) (P28702 whole entry, looked up, the tested form may be a part): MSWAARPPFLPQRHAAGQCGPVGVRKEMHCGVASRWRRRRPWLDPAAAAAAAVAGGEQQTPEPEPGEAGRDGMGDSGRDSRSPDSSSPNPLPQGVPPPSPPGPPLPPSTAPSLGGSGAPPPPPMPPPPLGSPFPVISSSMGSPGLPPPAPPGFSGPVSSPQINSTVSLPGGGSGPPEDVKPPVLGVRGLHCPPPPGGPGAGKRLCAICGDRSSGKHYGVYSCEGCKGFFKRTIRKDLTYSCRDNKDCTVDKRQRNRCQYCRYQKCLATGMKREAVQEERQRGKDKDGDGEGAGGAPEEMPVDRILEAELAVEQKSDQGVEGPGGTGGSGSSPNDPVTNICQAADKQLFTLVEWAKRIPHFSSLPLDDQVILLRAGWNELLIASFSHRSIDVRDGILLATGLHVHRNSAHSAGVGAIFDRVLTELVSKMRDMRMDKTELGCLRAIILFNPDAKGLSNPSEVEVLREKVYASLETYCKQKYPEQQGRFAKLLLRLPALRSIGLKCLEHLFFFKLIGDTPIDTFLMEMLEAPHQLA
Sequence of human Vitamin D Receptor (VDR), VDR (gene 7421) (P11473 whole entry, looked up, the tested form may be a part): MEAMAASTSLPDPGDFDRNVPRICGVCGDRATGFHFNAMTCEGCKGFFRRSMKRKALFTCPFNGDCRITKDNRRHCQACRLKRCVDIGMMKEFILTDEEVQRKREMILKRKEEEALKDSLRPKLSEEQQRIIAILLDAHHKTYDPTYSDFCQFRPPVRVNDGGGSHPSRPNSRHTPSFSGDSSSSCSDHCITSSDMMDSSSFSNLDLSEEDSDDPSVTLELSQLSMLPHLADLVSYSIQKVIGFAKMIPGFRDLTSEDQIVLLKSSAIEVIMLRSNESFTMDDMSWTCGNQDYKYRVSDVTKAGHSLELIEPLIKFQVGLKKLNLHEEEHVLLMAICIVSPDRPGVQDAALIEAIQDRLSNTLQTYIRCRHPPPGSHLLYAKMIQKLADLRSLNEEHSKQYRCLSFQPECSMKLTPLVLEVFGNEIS
Sequence of human Thyroid Receptor alpha (THRa1), THRA (gene 7067) (P10827 whole entry, looked up, the tested form may be a part): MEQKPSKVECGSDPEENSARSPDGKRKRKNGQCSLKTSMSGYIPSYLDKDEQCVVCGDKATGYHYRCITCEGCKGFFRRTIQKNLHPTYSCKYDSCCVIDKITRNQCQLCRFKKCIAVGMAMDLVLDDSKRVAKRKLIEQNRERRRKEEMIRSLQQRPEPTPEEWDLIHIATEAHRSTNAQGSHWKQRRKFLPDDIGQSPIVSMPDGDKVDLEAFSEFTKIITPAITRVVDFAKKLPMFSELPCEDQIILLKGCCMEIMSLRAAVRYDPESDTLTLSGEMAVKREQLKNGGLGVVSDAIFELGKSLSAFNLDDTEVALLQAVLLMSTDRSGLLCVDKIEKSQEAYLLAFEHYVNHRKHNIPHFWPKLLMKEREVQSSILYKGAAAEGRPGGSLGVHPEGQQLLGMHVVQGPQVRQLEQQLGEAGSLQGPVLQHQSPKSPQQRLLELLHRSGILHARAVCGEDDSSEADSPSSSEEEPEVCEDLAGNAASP

For `CC(=O)Nc1ccc(C(=O)CCl)cc1`, the result in [1], in [9], in [15] and in [16] was inactive. For the same molecule, the AC50 in assay [2] was 7.26 µM (active); in assay [3], 14.9 µM (active); in assay [4], 11.2 µM (active); in assay [5], 9.64 µM (active); in [6] it was 5.06 µM (active); in assay [7], 20 µM (active). Besides, the AC50 in [8] was 10.9 µM (active); in [10], 9.52 µM (active); in [11], 13.2 µM (active); in assay [12], 4.8 µM (active); in assay [13], 4.79 µM (active); in assay [14], 6.69 µM (active). In addition, the AC50 in [17] is 9.47 µM (active); in [18] it was 9.38 µM (active).
Turning to `CCCCCCCCCCCCCCCC(=O)OC/C=C(C)/C=C/C=C(C)/C=C/C1=C(C)CCCC1(C)C`, the result in [1], in assay [3], in [8], in assay [11], in [13] and in assay [14] was inactive. The outcome in assay [15], in [17] and in assay [18] was inactive. Also, the half-maximal activity concentration (AC50) in [2] is 14.3 µM (active); in [4] it was 3.97 µM (active); in assay [6], 20 µM (active); in assay [7], 1.13 µM (active); in [10] it was 29.5 µM (active); in assay [12] it was 38.9 µM (active). In addition, the half-maximal activity concentration (AC50) in [16] is 20 µM (active).
Turning to `C=C(C)CNCC`, the result in [1] and in assay [9] was inactive.
`C#CC(C)N(C)C(=O)Nc1ccc(Cl)cc1` (centres undefined): the call in assay [1], in [19] and in assay [9] was inactive.
As for `CCCCCCCCCCCC(=O)OCC(O)CO` (centres undefined), in assay [1], the AC50 is 100 µM (active). Moreover, the call in assay [9] was inactive.
Take `CCOC(=O)[C@@H](C)Oc1ccc(Oc2nc3ccc(Cl)cc3o2)cc1`: the molecule was classed as inactive in [1], in [19] and in assay [9].
Regarding `CCCCC(CC)C(=O)OC(C)C` (centres undefined), the call in [1], in assay [19] and in assay [9] was inactive.
`CCN(CCN)c1cccc(C)c1`: the result in [1], in assay [19] and in [9] was inactive.
As to `CCCCC(CC)COC(C)=O` (centres undefined), the molecule was called inactive in [1], in assay [19] and in assay [9].
As to `IC(I)I`, the outcome in assay [1], in assay [19], in [2], in [3], in assay [4] and in assay [5] was inactive. In addition, the result in assay [6], in assay [7], in assay [8], in assay [10], in assay [11] and in assay [12] was inactive. Moreover, the outcome in [13], in assay [14], in assay [15], in assay [16], in [17] and in [18] was inactive.
Regarding `CC(=O)O[C@@H]1C[C@@H]2CC[C@@]1(C)C2(C)C`, the call in assay [1] and in assay [9] was inactive.
Turning to `CSCCC=O`, the call in assay [1], in assay [2], in assay [3], in [4], in assay [5] and in assay [6] was inactive. For the same molecule, the outcome in assay [7], in assay [8], in assay [9], in assay [10], in assay [11] and in [12] was inactive. The result in assay [13], in assay [14], in assay [15], in assay [16], in assay [17] and in assay [18] was inactive.
In the case of `CCCCCCCC/C=C\CCCCCCCC(=O)OCC`, the call in assay [1] and in assay [9] was inactive.
Turning to `CC(C)CC(C)CC(O)CC(C)C` (centres undefined), the result in assay [1], in assay [19] and in assay [9] was inactive.
Turning to `O=C(CC(=O)c1ccccc1)c1ccccc1`, the molecule was called inactive in assay [1] and in assay [9]. The AC50 in assay [19] was 58.5 µM (active).

One may read the AC50 as the concentration at which the activity in the assay is half-maximal.
